Out of some 360,000 compounds screened, about 10,000 (2.8%) were called active. Not shown: some 4% with an inconclusive outcome. Calls come from the whole dose curve; as a rule, active = well fitted inhibition curve with a large enough effect; inconclusive = small, poorly fitted or top-dose-only effect; inactive = flat fitted curve, though single readings scatter. What follows is part of a selection rich in actives, with near analogues and random picks from the rest.
% is set by controls: 0 for no effect and ±100 for the full control effect; potency is the fitted concentration of half-maximal effect.

Sequence of Serine/threonine-protein kinase PLK1 (Homo sapiens) (P53350 whole entry, looked up, the tested form may be a part): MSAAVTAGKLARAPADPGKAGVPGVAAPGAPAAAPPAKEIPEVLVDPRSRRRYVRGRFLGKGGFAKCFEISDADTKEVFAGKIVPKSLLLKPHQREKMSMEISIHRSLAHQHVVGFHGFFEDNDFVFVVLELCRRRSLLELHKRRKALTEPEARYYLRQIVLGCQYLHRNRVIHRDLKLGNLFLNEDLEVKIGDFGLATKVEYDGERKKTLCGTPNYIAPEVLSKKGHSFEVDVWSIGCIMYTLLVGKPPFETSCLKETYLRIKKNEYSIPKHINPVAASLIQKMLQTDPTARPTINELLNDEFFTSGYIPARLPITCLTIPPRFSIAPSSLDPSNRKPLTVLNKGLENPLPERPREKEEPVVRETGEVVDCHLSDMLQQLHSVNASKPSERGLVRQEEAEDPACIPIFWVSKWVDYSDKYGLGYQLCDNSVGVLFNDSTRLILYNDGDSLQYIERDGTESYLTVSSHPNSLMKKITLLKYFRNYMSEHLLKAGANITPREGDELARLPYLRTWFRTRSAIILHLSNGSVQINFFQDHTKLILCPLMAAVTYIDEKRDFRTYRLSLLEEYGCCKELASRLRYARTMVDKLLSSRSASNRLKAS

This test has as its target Serine/threonine-protein kinase PLK1 (Homo sapiens) (UniProt P53350). Briefly: qHTS for Inhibitors of PLK1-PDB (polo-like kinase 1 - polo-box domain): Primary Screen. For max response, negative = inhibition: series mostly up to about 57 µM. Note: nearly all actives have a fitted effect of over 65% in size. Particulars: Plk1 PBD binding of FITC phosphopeptide, fluorescence polarization. A general note: qHTS replaces the single test concentration by a dilution series.
With `Nc1ncnc2c1ncn2[C@@H]1O[C@H](C(=O)NS(=O)(=O)c2c(Cl)nc3sccn23)[C@@H](O)[C@H]1O`, the max response, negative = inhibition was -12.2% (inactive).

Regarding `CCCCOCCCNC(=O)C[C@@H]1C[C@@]2(C(=O)OC)CCCCC=C2N(CCC2=CCCCC2)C1=O`, the max response, negative = inhibition was 1.64% (inactive).

With `CCCNC(=S)N1CCC(NC(=O)c2ccc(OC)cc2)CC1`, the max response, negative = inhibition was -7.7% (inactive).

For `CCOC(=O)C1=CCC2C(=O)N(Cc3ccccc3)C(=O)C12` (stereo unspecified), the max response, negative = inhibition was -2.51% (inactive).

Take `COc1c(C(=O)N2CCCC2)ccc2ccccc12`: the max response, negative = inhibition is -0.934% (inactive).

Turning to `Cc1ccc(CSCC2Nc3ccc(C(=O)N4CCN(c5ccc(F)cc5)CC4)cc3NC2=O)cc1` (stereo unspecified), the Potency is 8.44 µM (active).

Take `Cn1c(=O)c2cc(NC(=O)NCCc3cccs3)ccc2n1Cc1cccc(C(F)(F)F)c1`: the max response, negative = inhibition is -2.39% (inactive).

On to `Cc1ccc(-n2c(SCC(=O)N/N=C/C=C/c3ccccc3[N+](=O)[O-])nc3ccccc3c2=O)cc1`, for which the max response, negative = inhibition was 1.55% (inactive).

As to `O=C(NCc1ccc2c(c1)OCO2)c1cc(F)c(F)cc1Cl`, the max response, negative = inhibition was -7.37% (inactive).

For the compound `Cc1cc(C)n(-c2nc(O)cc(=O)[nH]2)n1`, the max response, negative = inhibition was -2.57% (inactive).

Turning to `COc1cc2nnn(-c3ccncc3)c2cc1OC`, the max response, negative = inhibition is -2.85% (inactive).

Turning to `COc1cc(/C=C2/C(=O)ON=C2C)ccc1OCc1cccc(F)c1`, the Potency is 1.06 µM (active).

`Cc1ccc(C)c(NC(=O)C2CCCN2C(=O)OC(C)(C)C)c1` (stereo unspecified): the max response, negative = inhibition is -4.64% (inactive).

`COc1ccc([C@H]2N[C@]3(CCCN(CC4CCCCC4)C3=O)[C@H]3C(=O)N(C)C(=O)[C@@H]23)cc1`: the max response, negative = inhibition was -7.68% (inactive).

As to `CC(C)(C)OC(=O)N1CCN(C(=O)c2[nH]c(C(F)(F)F)nc2-c2ccccc2)CC1`, the max response, negative = inhibition is 1.58% (inactive).

In the case of `Cc1ccc(NC(=S)NCCc2ccc(Cl)cc2)c(C)c1`, the max response, negative = inhibition is -3.36% (inactive).

Turning to `Cn1cc(CNC(=O)c2ccc(OC3CCN(Cc4ccccn4)CC3)cc2)cn1`, the max response, negative = inhibition is -5.74% (inactive).

In the case of `COc1ccc(C(O)C(O)(C(=O)OC(C)C)c2ccc(C)cc2)cc1` (stereo unspecified), the max response, negative = inhibition was -13.4% (inactive).

Regarding `COc1ccccc1CC1(C)C(=O)Nc2ccc(OC(F)(F)F)cc21` (stereo unspecified), the max response, negative = inhibition is -13.6% (inactive).

As for `COc1cc(/C=C2/C(=O)NN(c3ccc(F)cc3)C2=O)cc([N+](=O)[O-])c1O`, the max response, negative = inhibition was -17.7% (inactive).

Turning to `COc1ccc(CN2CCC(C)(Oc3cccc(F)c3)C2)c2ccccc12` (stereo unspecified), the max response, negative = inhibition was -19.3% (inactive).

As to `COC(=O)c1c(NC(=O)C2CC(C)=C(C)CC2C(=O)O)sc2c1CCCCC2` (stereo unspecified), the max response, negative = inhibition is -20.4% (inactive).

`O=C(CCc1ccccc1)NNc1ccc(F)cc1`: the max response, negative = inhibition was -17.7% (inactive).

Consider `CCc1nc2ccc(C(=O)N(C)Cc3ccco3)cn2c1N(C)C(=O)Cc1ccccc1`, for which the max response, negative = inhibition was -2.7% (inactive).

Regarding `COc1ccc(S(=O)(=O)Nc2ccc(O)c(Sc3nc4ccccc4s3)c2)cc1`, the Potency was 16.8 µM (active).

For the compound `C=CS(=O)c1sc(Cl)c(N2CCOCC2)c1[N+](=O)[O-]` (stereo unspecified), the Potency was 1.34 µM (active).

Consider `CC(=O)NC(c1cccc(F)c1)c1nc(-c2cccc(F)c2)cs1` (stereo unspecified), for which the max response, negative = inhibition is -0.575% (inactive).

Consider `OC(c1ccccc1)c1nc(-c2cnc3ccccc3c2)cs1` (stereo unspecified), for which the max response, negative = inhibition is 1.51% (inactive).

Consider `CC1=NOC(=O)/C1=C\c1ccccc1`, for which the Potency was 16.8 µM (active).

`Cc1ccccc1CN1C(=O)CSCC1(C)C(=O)Nc1c(C)cccc1C` (stereo unspecified): the max response, negative = inhibition is -3.6% (inactive).

As for `Cc1cc(Br)ccc1NC(=O)CCCOc1cc(=O)n(C)c2ccccc12`, the max response, negative = inhibition was -7.55% (inactive).

With `COc1ccc(CNC(=O)COC(=O)C2=Cc3ccccc3OC2)cc1`, the Potency is 13.4 µM (active).

On to `CCc1nc2ccc(C(=O)Nc3cccc(OC)c3)cn2c1N(CCC(C)C)CCN(C)C`, for which the max response, negative = inhibition was 0.24% (inactive).

Consider `CN1C(=O)/C(=C\c2cc(Br)cs2)c2ccccc21`, for which the max response, negative = inhibition was 9.61% (inactive).

Consider `Cc1ccc([C@H]2C[C@H](O)[C@@H](n3cc(COC(=O)c4ccccc4)nn3)CN2CC2CCCCC2)cc1`, for which the max response, negative = inhibition is 7.82% (inactive).

As to `CCCCC(=O)N(C)c1c(CC)nc2c(OCc3ccc(Cl)cc3Cl)cccn12`, the max response, negative = inhibition was -5.31% (inactive).

For `COc1cc(C=O)ccc1Oc1nnnn1-c1ccccc1`, the max response, negative = inhibition was -3.25% (inactive).

Regarding `CCn1c(SCC(=O)Nc2nc(C)cs2)nnc1C(C)NC(=O)c1ccccc1` (stereo unspecified), the Potency is 29.9 µM (active).

On to `CN(C)[C@@H]1C(=O)C(C(N)=O)=C(O)[C@@]2(O)C(=O)C3=C(O)c4c(O)ccc(Cl)c4[C@@H](O)[C@H]3C[C@@H]12`, for which the max response, negative = inhibition is -16.8% (inactive).

Regarding `COc1cccc(-c2cnc3c(NC(C)=O)cc(-c4cccc(NC(C)=O)c4)cn23)c1`, the max response, negative = inhibition is -1.26% (inactive).

`COC(=O)c1c(NC(C)=O)sc(C(=O)Nc2ccccc2OC)c1C`: the Potency is 21.2 µM (active).

Regarding `COc1ccccc1C(=O)Nc1ccc(C)c(S(=O)(=O)N2CCCCC2)c1`, the max response, negative = inhibition was -5.05% (inactive).

As for `COC(=O)C1=C(N)Oc2cc(C)oc(=O)c2C1c1cccnc1` (stereo unspecified), the max response, negative = inhibition is -10.6% (inactive).

Regarding `COc1ccc(CCCc2nnc(SCc3nc4ccccc4c(=O)[nH]3)n2C)cc1`, the Potency was 3.77 µM (active).

`C[C@H]1CN([C@@H](C)CO)C(=O)c2cc(C3=CCCCC3)cnc2O[C@@H]1CN(C)C(=O)Cc1ccccc1`: the max response, negative = inhibition was -26.3% (inactive).

As to `Cc1cc(C)c(C#N)c(SCc2ccc3c(c2)OCO3)n1`, the max response, negative = inhibition was -1.63% (inactive).

For `O=C(CCN1CCN(C/C=C/c2ccccc2)CC1)Nc1ccccc1Cl`, the max response, negative = inhibition was -3.16% (inactive).

As to `CCN(Cc1ccncc1)C(=S)Nc1ccccc1C`, the max response, negative = inhibition was -0.726% (inactive).

Take `Cn1ncc([N+](=O)[O-])c1C(=O)Nc1cc(Cl)ccc1Cl`: the max response, negative = inhibition is -6.39% (inactive).

Consider `COc1ccc(S(=O)(=O)N2CCCCC2)cc1C(=O)NC1CCS(=O)(=O)C1` (stereo unspecified), for which the max response, negative = inhibition was 5.08% (inactive).

With `O=C(NCC(F)(F)F)c1ccc(S(=O)(=O)NCCc2ccc3c(c2)OCCO3)cc1`, the max response, negative = inhibition is -0.767% (inactive).

Take `Cc1nn(-c2ccccc2)c(Cl)c1/C=C/C(=O)c1ccc(O)cc1`: the max response, negative = inhibition is -17.2% (inactive).

Turning to `Cc1cn(C2OC[C@@H](O)[C@@H]2CO)c(=O)[nH]c1=O` (stereo partly specified), the max response, negative = inhibition was -5.18% (inactive).

On to `COc1ccccc1NC(=O)[C@H](COCc1ccccc1)NC(=O)OC(C)(C)C`, for which the max response, negative = inhibition is -12.1% (inactive).

Turning to `CN(C)c1ccnc2sc(C(=O)c3ccccc3)c(N)c12`, the Potency was 29.9 µM (active).

Regarding `CCCNC(=O)c1ccc(Cl)c(Cl)c1`, the Potency was 21.2 µM (active).

Consider `O=C(NCCS(=O)(=O)N1CCN(c2ccccc2F)CC1)c1ccc(Br)o1`, for which the Potency was 15 µM (active).

Regarding `COc1ccc(NS(=O)(=O)c2ccc3oc(SCC(N)=O)nc3c2)cc1`, the max response, negative = inhibition was -0.392% (inactive).

As for `COC(=O)c1cccc(-n2[nH]nnc2=S)c1`, the Potency was 23.8 µM (active).

Turning to `Cc1ccc(-c2ccc(CN3C(C(C)C)C(=O)N(Cc4cn(CCC5OCCCO5)nn4)CCS3(=O)=O)cc2)cc1` (stereo unspecified), the max response, negative = inhibition was -2.35% (inactive).

As for `Cc1sc2nc(-c3ccccc3F)oc(=O)c2c1C`, the max response, negative = inhibition was -3.03% (inactive).

(Values after PubChem BioAssay AID720504 (National Center for Advancing Translational Sciences (NCATS), 2013).)
